Assay results taken from PubChem BioAssay (NCATS).
Results filed as inconclusive are left out. Calls of active or inactive are those of the source. Unless noted, the call rests on the fitted dose curve; in most records, active means well fitted inhibition curve with a large enough effect; inconclusive means small, poorly fitted or top-dose-only effect; inactive means no such curve, though single readings can be large or run the other way.

What was measured:
[1] = High-throughput drug toxicity screening in the BPDCN cell line Gen2.2 (AID 1224824; call rule not given here;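 further: cells exposed to compounds for 48 h before reading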); details: Gen2.2 BPDCN cells; at 45.8 µM (top of the series)
Method in brief: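 Seed 500 exponentially growing Gen2.2 cells/well; add compounds by pin tool; incubate 48 h, 37 °C, 5% CO2; add CellTiter-Glo, 15 min RT; read luminescence. % activity vs DMSO (100%) and bortezomib (0%).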

[2] = High-throughput drug toxicity screening in the BPDCN cell line Cal-1 (AID 1224825; call rule not given here); details: Cal-1 BPDCN cell viability, qHTS; at 45.8 µM (top of the series)
Method in brief: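 Viability of the BPDCN line Cal-1 is measured as ATP-based luminescence (CellTiter-Glo) following 48 h incubation with compounds. Percent activity uses DMSO-treated wells as 100% and 9.2 uM bortezomib as 0%.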

[3] = qHTS assay for measurement of the activity of small molecule inhibitors on Zika virus induced Caspase-3 activity in human iPSC derived neural progenitor cells (hNPCs) (AID 1224857); further: % of control where 0% means no effect; nearly all actives have a fitted effect of over 65% in size
Method in brief: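 Percent inhibition of virus-induced caspase-3/7 luminescence (Caspase-Glo), scaled between uninfected cells and Zika-infected cells. hNPCs received compound 1 hr before ZIKV at 2 FFU/cell, with 6 hours infection at 37 C.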

[4] = qHTS assay for measurement of the activity of small molecule inhibitors on Zika virus induced Caspase-3 activity in human astrocytoma cells (AID 1224859);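 further: plate controls were ZIKV-infected untreated cells for no effect and uninfected cells for full effect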
Method in brief: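 Luminescent caspase-3/7 read-out (30 min reagent, room temperature) in human SNB-19 cells infected 6 h with ZIKV (2 FFU/cell) after 1 h compound pre-incubation; Data were normalised to uninfected and infected wells.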

[5] = qHTS Screen of the MIPE 4.0 Collection Against Ewings Sarcoma (RDES) (AID 1259252); further: nearly all actives have a fitted effect of over 35% in size; further: potency means the concentration at half of the fitted maximal effect
Method in brief: (§1)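 Compound titrations go onto adherent log-phase cells 4 h after seeding, incubate 48 h at 37C, then CellTiter-Glo luminescence reports viability relative to DMSO and cell-free controls.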

[6] = qHTS Screen of the MIPE 4.0 Collection Against Ewings Sarcoma (EW8) (AID 1259255); further: nearly all actives have a fitted effect of over 35% in size; further: potency means the concentration at half of the fitted maximal effect;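 on viability: 100% = DMSO-treated cells and 0% = medium-only wells without cells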
Method in brief: as §1

[7] = qHTS Screen of the MIPE 4.0 Collection Against Ewings Sarcoma (TC71) (AID 1259253); further: nearly all actives have a fitted effect of over 40% in size; further: potency means the concentration at half of the fitted maximal effect
Method in brief: as §1

Structure (SMILES)	cell viability, % of control (lower = more cytotoxic) [1]	viability (% of control) [2]	Potency [3]	Potency [4]	Potency [5]	Potency [6]	Potency [7]
O=C(O)CNC(=O)c1c(O)c2ccccc2n(Cc2ccccc2)c1=O	256%	132%	inactive	inactive	14.8 µM (active)	16.6 µM (active)	–
C1=C2CCCN[C@H]2[C@@H]2C[C@H]1[C@@H]1CCCCN1C2	131%	105%	inactive	inactive	inactive	inactive	–
NC1CC1c1ccccc1 (stereo not given)	70.9%	95.2%	inactive	inactive	–	inactive	inactive
CC(C)(O)C=CC(=O)[C@](C)(O)[C@H]1[C@H](O)C[C@]2(C)[C@@H]3CC=C4[C@@H](C=C(O)C(=O)C4(C)C)[C@]3(C)C(=O)C[C@@]12C	4.04%	2.59%	inactive	inactive	0.59 µM (active)	0.118 µM (active)	0.209 µM (active)
CCc1c(C(=O)C(N)=O)c2c(OCC(=O)O)cccc2n1Cc1ccccc1	114%	115%	inactive	inactive	–	–	20.9 µM (active)
CC(O)=C(C#N)C(=O)Nc1cc(Br)ccc1Br	79.3%	103%	inactive	inactive	–	–	23.5 µM (active)
C[C@@H]1CC[C@@]2(OC1)O[C@H]1C[C@H]3[C@@H]4CC=C5C[C@@H](O[C@@H]6O[C@H](CO)[C@@H](O[C@@H]7O[C@@H](C)[C@H](O)[C@@H](O)[C@@H]7O)[C@H](O)[C@@H]6O[C@@H]6O[C@@H](C)[C@H](O)[C@@H](O)[C@@H]6O)CC[C@]5(C)[C@@H]4CC[C@]3(C)[C@@H]1[C@H]2C	10.6%	12.9%	inactive	inactive	4.18 µM (active)	3.72 µM (active)	–
C[C@](O)(COc1ccc(C#N)cc1)C(=O)Nc1ccc(C#N)c(C(F)(F)F)c1	54.6%	99.4%	inactive	inactive	inactive	inactive	–
O=c1[nH]c2ccccc2n1C1CCN(Cc2ccc(-c3[nH]c4cc5ncnc5cc4nc3-c3ccccc3)cc2)CC1	4.84%	3.61%	inactive	inactive	23.5 µM (active)	18.7 µM (active)	20.9 µM (active)
COC1=CC(C)=C[C@@H](C)[C@@H](O)[C@@H](C)CC(C)=CC=C[C@H](OC)[C@H]([C@@H](C)[C@@H](O)[C@H](C)[C@@]2(O)C[C@@H](O)[C@H](C)[C@@H](C(C)C)O2)OC1=O	67.2%	18.4%	inactive	inactive	0.0059 µM (active)	0.0053 µM (active)	–
